# Results from PubChem BioAssay (NCATS).
# A number with no mark means an inactive call. Results filed as inconclusive are left out. A call without a number means that no potency is given here. Calls of active or inactive are those of the source. Unless noted, calls come from the whole dose curve; as a rule, active = well fitted curve in the direction sought with a large enough effect; inconclusive = small, poorly fitted or top-dose-only effect, or another doubt; inactive = no such curve, though single readings can be large; an effect the other way counts as inactive or inconclusive.
# Tests used:
# [1] = AP1 Signaling Pathway (AID 357; active = well fitted curve in either direction with a large enough effect, not every such curve was filed as active); conditions: ME-180 AP-1-bla reporter, EGF-induced, beta-lactamase ratio, 5 h; at 38 µM (top of the series)
# How it was run: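 Titration-series screen for positive or negative modulators of EC50 EGF-induced signaling in ME-180 cells carrying an AP-1-driven beta-lactamase reporter. After 5 hours at 37 degrees Celsius, CCF4 460nm/530nm emission ratio gave %Activity; AC50 values derived.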
# [2] = biological target: Cytochrome P450 1A2 (Homo sapiens) (UniProt P05177); experiment: p450-cyp1a2 (AID 410; calls by dose curve; note: potency is the fitted concentration of half-maximal effect); conditions: recombinant CYP1A2, luciferin-ME demethylation, luminescence; series mostly up to 57 µM
# How it was run: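 20nM CYP1A2 with 100uM Luciferin-ME (at Km) in 100mM KPO4; compound preincubated 10 min, NADPH regeneration added, 60 min at room temperature. Luciferin quantified by luminescence after detection reagent; normalized to 57 uM furafylline.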
# [3] = NFAT Signaling Pathway (AID 444; active = well fitted curve in either direction with a large enough effect, not every such curve was filed as active;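 note: carbachol stimulus at about its EC50 of 1 µM final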); conditions: Jurkat NFAT-bla M1, carbachol, beta-lactamase ratio, 5 h; at 38 µM (top of the series)
# How it was run: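 Jurkat cells carrying an NFAT-driven β-lactamase reporter and co-transfected muscarinic M1 receptor were treated with compound plus carbachol (1 uM final, an EC50 level) for 5 h at 37 °C. CCF4 loading followed for 1 h at RT; 460/530 nm ratio gave %activity.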
# [4] = Stat Signaling Pathway (AID 446; active = well fitted curve in either direction with a large enough effect, not every such curve was filed as active;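 note: ME-180 cervical cancer cells given 40 pM IL-6 alongside compound; SIE-controlled beta-lactamase reporter measured as 460/530 nm FRET emission ratio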); conditions: ME-180 (cervical carcinoma) SIE beta-lactamase reporter, IL-6 stimulated, 5 h; at 38 µM (top of the series)
# How it was run: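 IL-6/STAT signaling read in ME-180 cells via an SIE beta-lactamase reporter. Stimulus was 40 pM IL-6 (its AC50) for 5 hrs, so both activation and inhibition register.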
# [5] = biological target: Glucocorticoid receptor (Homo sapiens) (UniProt P04150); experiment: GR-GFP Redistribution (AID 450;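 active = compounds whose dose series gives a full or clear partial fitted curve of increased nuclear translocation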; note: potency is the fitted concentration of half-maximal effect); conditions: U2OS GR-GFP nuclear translocation, laser cytometry, 2 h
# [6] = biological target: Glucocorticoid receptor (Homo sapiens) (UniProt P04150); experiment: GR-EFC Redistribution (AID 451; calls by dose curve; note: potency is the fitted concentration of half-maximal effect); conditions: CHO-K1 GR-EFC translocation, beta-gal luminescence, 2 h
# How it was run: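 CHO-K1 cells stably expressing nuclear-localized β-gal enzyme acceptor and GR fused C-terminally to the enzyme donor fragment; ligand-driven nuclear translocation restores β-gal by complementation. Compounds titrated up to 46 uM final, 2 h at 37 °C; luminescence read.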
# [7] = biological target: Mitogen-activated protein kinase 10 (Mus musculus) (UniProt Q61831); experiment: JNK3 AlphaScreen Assay (AID 530; active = well fitted curve in either direction with a large enough effect, not every such curve was filed as active;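 note: kinase came from lysate of stimulated human HepG2 cells; signal reports phosphorylation of biotinylated GST-cJun 1-79 at Ser73 with 10 µM ATP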); conditions: JNK3 lysate, c-Jun phosphorylation; series mostly up to 57.1 µM
# How it was run: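 Inhibitors reduce antibody binding to phosphorylated biotin-cJun, lowering AlphaScreen luminescence. Lysates from HepG2 cells pre-activated by IL-1beta plus TNF-alpha supplied JNK3; compounds were titrated.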
# [8] = biological target: 3',5'-cyclic-AMP phosphodiesterase 4B (Homo sapiens) (UniProt Q07343); experiment: qHTS Assay for Inhibitors of PDE-IV (AID 607; active = well fitted activation curve with a large enough effect in the main read-out, with a control signal flat, not every such curve was filed as active); conditions: HEK293 ACTOne CNG channel cells, membrane potential fluorescence; series mostly up to 22.9 µM
# How it was run: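 Live HEK293 cells with a modified cyclic nucleotide-gated (CNG) channel report intracellular cAMP via membrane-potential dye fluorescence (ex 535/em 590 nm). Endogenous PDE-IV was targeted. Compounds were tested at up to 22.9 uM final; RO 20-1724 100 uM served as control.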
# [9] = biological target: Guanine nucleotide-binding protein G(i) subunit alpha-1 (Homo sapiens) (UniProt P63096); experiment: qHTS Assay for Inhibitors of RGS12 GoLoco Motif Activity (Green Fluorophore) (AID 879); conditions: Galphai1/FITC-RGS12 GoLoco peptide, fluorescence polarization; series mostly up to 57.1 µM;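 note: negative values mean loss of peptide binding seen as reduced polarization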
# How it was run: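 Fluorescence polarization assay: 50 nM Gαi1 with 10 nM FITC-labeled RGS12 GoLoco peptide in 10 mM Tris pH 7.5, 150 mM NaCl, 0.1 mM GDP, 0.05% NP40, 10 min at room temperature with compound.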
# [10] = biological target: Cytochrome P450 3A4 (Homo sapiens) (UniProt P08684); experiment: qHTS Assay for Activators of Cytochrome P450 3A4 (AID 885); conditions: recombinant CYP3A4, Luciferin-PPXE luminescence, 60 min; series mostly up to 57.1 µM; note: nearly all actives have a fitted effect of over 65% in size
# How it was run: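 Quantitative HTS format: compounds preincubated with 20nM human CYP3A4 and Luciferin-PPXE substrate at KM, reaction started by NADPH regeneration, stopped after 60 min, luciferase luminescence read 20 min later.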
# [11] = biological target: Muscarinic acetylcholine receptor M1 (Rattus norvegicus) (UniProt P08482); experiment: qHTS Assay for Antagonists of Acetylcholine Muscarinic M1 Receptor: Kinetic Measurement of Intracellular Calcium Response (AID 943); conditions: M1-expressing cells, kinetic intracellular calcium fluorescence; series mostly up to 35.3 µM; note: nearly all actives have a fitted effect of over 75% in size
# How it was run: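 CHO cells expressing rat M1 receptor, Fluo-4 loaded, preincubated 10 min with compound, then stimulated with EC80 carbachol (100 nM final). Kinetic calcium fluorescence over 4 min; response taken as peak over basal signal.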
# [12] = biological target: Muscarinic acetylcholine receptor M1 (Rattus norvegicus) (UniProt P08482); experiment: qHTS Assay for Antagonists of Acetylcholine Muscarinic M1 Receptor: Measurement of IP-One Response (AID 944); conditions: CHO-M1 cells, IP-One HTRF, antagonist mode; series mostly up to 46.1 µM; note: nearly all actives have a fitted effect of over 75% in size
# How it was run: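 CHO cells stably expressing rat M1, pretreated 10 min with compound, then stimulated 30 min with carbachol at EC80 (200 nM) in LiCl-containing buffer pH 7.4; IP1 accumulation read by HTRF competition (665/620 nm).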
# [13] = biological target: Pyruvate kinase (Leishmania mexicana) (UniProt Q27686); experiment: qHTS Validation Assay for Inhibitors of Leishmania Mexicana Pyruvate Kinase (AID 945); conditions: purified L. mexicana pyruvate kinase, enzyme activity, E451W mutant enzyme; series mostly up to 57.5 µM
# How it was run: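 Eight-point qHTS titrations; enzyme 0.2 nM LmPYK (E451W mutant); substrates 0.5 mM PEP, 0.1 mM ADP; 7 mM MgCl2; 1 h room temperature; PKLight luminescence normalized to neutral control.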
# [14] = biological target: Alpha-galactosidase A (Homo sapiens) (UniProt P06280); experiment: Counterscreen for Glucocerebrosidase Inhibitors: qHTS Assay for Human alpha-Galactosidase at pH 4.5 (AID 992); conditions: purified enzyme, fluorogenic substrate; series mostly up to 76.9 µM
# How it was run: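 Read-out is 4-methylumbelliferone fluorescence (365 nm excitation, 440 nm emission) after a pH 10 NaOH/glycine stop. Reactions held 2 nM enzyme and 80 uM substrate at pH 4.5 for 20 min at room temperature.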
# [15] = biological target: alpha-glucosidase (Oryza sativa, rice) (UniProt Q653V4); experiment: Counterscreen for Glucocerebrosidase Inhibitors: qHTS Assay for Rice alpha-Glucosidase at pH 5.0 (AID 997); conditions: rice alpha-glucosidase enzyme activity; series mostly up to 76.9 µM
# How it was run: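 Rice alpha-glucosidase (4 nM final) with 400 uM 4-methylumbelliferyl-alpha-D-glucopyranoside in citrate buffer pH 5.0, 20 min at room temperature, stopped at pH 10; fluorescence 365/440 nm, compounds 0.7 nM–77 uM, AC50 from Hill fits.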
# [16] = Validation of Assay for Modulators of Lamin A Splicing (AID 1459; active = well fitted curve in the direction sought with a large enough effect in the signal ratio; the % refers to the signal ratio;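 note: cells exposed to compound for two days before reading; ratio rise marks activators and ratio drop marks inhibitors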); conditions: Lamin A splicing dual RFP/GFP fluorescence reporter; series mostly up to 9.22 µM
# How it was run: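 S3 HeLa cells stably expressing a lamin A-EGFP splicing minigene and DsRed2 were seeded at 600 cells/well in Opti-MEM with 2% FBS, pin-dosed, and incubated 48 hrs at 37 °C, 5% CO2. Laser-scanning cytometry (488 nm) gave GFP/RFP total intensity ratio.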
# [17] = biological target: DNA repair nuclease/redox regulator APEX1 (Homo sapiens) (UniProt P27695); experiment: qHTS Validation Assay for Inhibitors of the Human Apurinic/apyrimidinic Endonuclease 1 (APE1) (AID 1705;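 note: TAMRA fluorescence gain over two minutes as APE1 cuts a quenched THF abasic duplex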); conditions: purified APE1 endonuclease activity, fluorescence, titration; series mostly up to 57.1 µM
# How it was run: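 Human APE1 was preincubated with compound for 15 min at room temperature, then 50 nM (final) THF-abasic double-stranded DNA substrate bearing 5'-TAMRA and 3'-BHQ-2 was added. Incision-driven fluorescence rise (ex 525/em 598 nm) was read kinetically.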
# [18] = Counterscreen for APE1 Inhibitors: Fluorescent Dye Displacement Validation Assay (AID 1707); conditions: fluorescent dye displacement from DNA; series mostly up to 57.1 µM
# How it was run: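 ThO 250 nM + dsDNA 50 nM (THF abasic site, 5'-TAMRA), Tris-HCl pH7.5/50mM NaCl/2 mM MgCl2/0.01% Tween-20; compounds pin-transferred; ex 480/em 540 nm endpoint. Neutral = no compound; no-DNA ThO wells = negative control.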
# Sequence of Muscarinic acetylcholine receptor M1 (Rattus norvegicus) (P08482 whole entry, looked up): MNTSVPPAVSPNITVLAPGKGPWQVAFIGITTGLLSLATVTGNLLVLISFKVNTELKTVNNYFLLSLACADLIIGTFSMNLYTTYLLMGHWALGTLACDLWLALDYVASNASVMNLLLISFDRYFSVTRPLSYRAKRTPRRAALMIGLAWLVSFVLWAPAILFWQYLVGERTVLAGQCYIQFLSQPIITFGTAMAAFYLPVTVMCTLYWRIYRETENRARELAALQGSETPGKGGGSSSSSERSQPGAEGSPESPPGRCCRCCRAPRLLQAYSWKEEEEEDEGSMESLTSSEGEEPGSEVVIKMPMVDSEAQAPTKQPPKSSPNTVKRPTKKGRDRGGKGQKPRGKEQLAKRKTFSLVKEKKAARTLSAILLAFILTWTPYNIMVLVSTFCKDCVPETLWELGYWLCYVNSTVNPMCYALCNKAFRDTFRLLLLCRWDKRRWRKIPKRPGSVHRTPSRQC
# Sequence of Glucocorticoid receptor (Homo sapiens) (P04150 whole entry, looked up, the tested form may be a part): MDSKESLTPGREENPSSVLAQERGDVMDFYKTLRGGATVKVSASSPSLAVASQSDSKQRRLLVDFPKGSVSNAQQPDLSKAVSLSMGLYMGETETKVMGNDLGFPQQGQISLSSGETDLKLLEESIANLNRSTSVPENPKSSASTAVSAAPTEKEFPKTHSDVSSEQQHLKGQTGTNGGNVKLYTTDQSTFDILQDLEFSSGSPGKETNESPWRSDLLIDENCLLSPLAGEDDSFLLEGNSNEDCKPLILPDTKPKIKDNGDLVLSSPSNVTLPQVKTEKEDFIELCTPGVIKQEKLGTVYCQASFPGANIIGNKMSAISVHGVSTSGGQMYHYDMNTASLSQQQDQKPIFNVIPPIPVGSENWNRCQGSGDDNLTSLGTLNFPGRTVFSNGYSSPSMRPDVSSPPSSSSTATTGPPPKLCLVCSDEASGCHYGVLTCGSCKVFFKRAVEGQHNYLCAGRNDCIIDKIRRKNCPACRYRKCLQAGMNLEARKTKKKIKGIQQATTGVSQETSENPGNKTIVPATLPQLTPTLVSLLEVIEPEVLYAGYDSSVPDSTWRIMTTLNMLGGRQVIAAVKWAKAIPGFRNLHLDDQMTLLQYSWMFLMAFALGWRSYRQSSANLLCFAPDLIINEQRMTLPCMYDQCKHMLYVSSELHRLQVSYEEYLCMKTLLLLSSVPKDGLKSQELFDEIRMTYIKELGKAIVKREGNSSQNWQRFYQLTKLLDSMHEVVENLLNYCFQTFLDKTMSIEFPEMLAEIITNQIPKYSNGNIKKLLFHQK
# Sequence of Cytochrome P450 3A4 (Homo sapiens) (P08684 whole entry, looked up): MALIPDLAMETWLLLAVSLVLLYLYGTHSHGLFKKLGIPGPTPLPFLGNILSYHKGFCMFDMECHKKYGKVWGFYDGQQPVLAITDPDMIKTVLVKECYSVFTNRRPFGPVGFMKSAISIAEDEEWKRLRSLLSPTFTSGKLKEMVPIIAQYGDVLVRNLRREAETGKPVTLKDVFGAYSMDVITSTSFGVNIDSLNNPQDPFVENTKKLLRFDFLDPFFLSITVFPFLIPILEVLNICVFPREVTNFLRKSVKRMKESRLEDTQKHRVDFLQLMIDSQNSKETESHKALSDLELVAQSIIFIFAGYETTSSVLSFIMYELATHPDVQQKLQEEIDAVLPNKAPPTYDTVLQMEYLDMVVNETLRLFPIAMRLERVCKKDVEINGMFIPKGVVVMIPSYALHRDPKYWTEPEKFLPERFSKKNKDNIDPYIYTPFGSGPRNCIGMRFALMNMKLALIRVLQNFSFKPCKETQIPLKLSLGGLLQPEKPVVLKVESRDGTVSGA
# Sequence of Guanine nucleotide-binding protein G(i) subunit alpha-1 (Homo sapiens) (P63096 whole entry, looked up): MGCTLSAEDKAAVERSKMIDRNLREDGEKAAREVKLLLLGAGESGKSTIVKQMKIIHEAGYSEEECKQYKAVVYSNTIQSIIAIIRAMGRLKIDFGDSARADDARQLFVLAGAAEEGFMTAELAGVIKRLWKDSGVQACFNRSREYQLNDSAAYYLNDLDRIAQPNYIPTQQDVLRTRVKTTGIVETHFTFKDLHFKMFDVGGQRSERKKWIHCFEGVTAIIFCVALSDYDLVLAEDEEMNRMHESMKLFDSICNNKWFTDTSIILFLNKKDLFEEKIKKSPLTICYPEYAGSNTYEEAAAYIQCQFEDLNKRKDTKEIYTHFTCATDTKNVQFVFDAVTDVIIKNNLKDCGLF
# Sequence of Cytochrome P450 1A2 (Homo sapiens) (P05177 whole entry, looked up): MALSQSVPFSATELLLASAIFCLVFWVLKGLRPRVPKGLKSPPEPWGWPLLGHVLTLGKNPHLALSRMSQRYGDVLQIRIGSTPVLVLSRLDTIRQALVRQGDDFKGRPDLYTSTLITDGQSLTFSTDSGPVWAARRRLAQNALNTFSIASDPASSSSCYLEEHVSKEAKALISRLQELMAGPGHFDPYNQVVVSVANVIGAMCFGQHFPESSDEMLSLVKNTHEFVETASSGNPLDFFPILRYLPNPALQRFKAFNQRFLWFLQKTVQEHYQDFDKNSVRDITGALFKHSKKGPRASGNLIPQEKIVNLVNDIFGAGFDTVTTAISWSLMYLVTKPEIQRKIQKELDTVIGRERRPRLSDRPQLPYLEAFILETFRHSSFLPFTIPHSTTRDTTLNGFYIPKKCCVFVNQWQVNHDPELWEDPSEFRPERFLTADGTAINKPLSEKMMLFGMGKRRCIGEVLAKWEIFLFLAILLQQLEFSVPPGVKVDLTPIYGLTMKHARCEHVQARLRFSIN
# Sequence of Pyruvate kinase (Leishmania mexicana) (Q27686 2-499 E452W): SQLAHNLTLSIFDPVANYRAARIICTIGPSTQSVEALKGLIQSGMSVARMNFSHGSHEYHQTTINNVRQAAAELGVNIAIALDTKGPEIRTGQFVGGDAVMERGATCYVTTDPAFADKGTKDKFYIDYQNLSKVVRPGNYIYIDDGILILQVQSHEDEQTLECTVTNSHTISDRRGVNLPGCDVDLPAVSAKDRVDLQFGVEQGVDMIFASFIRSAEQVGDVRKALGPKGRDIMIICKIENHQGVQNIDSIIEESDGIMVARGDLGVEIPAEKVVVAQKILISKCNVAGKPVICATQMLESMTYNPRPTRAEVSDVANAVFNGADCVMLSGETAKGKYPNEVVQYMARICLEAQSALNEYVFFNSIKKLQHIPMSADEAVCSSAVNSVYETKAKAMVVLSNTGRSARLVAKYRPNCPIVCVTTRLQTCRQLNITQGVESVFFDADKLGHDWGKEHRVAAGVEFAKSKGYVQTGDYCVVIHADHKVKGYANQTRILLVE
# Sequence of DNA repair nuclease/redox regulator APEX1 (Homo sapiens) (P27695 whole entry, looked up): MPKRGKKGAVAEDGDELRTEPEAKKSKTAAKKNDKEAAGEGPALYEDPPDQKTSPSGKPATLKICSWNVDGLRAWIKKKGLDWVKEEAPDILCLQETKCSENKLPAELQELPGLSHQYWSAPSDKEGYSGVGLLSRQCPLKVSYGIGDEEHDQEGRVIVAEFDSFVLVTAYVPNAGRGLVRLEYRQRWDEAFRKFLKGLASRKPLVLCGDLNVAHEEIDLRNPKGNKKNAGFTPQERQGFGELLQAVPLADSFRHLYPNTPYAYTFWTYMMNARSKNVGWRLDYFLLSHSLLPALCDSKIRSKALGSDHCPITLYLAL
# Sequence of 3',5'-cyclic-AMP phosphodiesterase 4B (Homo sapiens) (Q07343 whole entry, looked up): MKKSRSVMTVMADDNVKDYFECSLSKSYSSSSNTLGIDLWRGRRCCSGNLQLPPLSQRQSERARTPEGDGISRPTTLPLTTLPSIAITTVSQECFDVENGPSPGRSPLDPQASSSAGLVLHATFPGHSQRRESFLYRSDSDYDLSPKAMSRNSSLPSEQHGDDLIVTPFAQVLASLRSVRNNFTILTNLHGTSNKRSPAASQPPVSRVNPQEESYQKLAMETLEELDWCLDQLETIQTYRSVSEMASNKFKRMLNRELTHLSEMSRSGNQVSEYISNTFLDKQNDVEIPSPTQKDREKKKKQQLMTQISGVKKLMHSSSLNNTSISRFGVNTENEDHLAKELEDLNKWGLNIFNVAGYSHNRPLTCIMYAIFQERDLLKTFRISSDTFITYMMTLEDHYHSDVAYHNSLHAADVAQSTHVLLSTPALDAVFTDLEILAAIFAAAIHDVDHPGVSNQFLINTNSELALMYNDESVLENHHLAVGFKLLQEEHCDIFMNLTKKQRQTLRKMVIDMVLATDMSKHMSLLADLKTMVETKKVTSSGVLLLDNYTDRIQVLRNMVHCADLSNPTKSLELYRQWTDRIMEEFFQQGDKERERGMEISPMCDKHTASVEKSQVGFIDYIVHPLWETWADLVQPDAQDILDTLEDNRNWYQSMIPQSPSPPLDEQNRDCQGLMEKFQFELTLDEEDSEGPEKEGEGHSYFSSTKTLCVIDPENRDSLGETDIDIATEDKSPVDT
# Sequence of Alpha-galactosidase A (Homo sapiens) (P06280 whole entry, looked up): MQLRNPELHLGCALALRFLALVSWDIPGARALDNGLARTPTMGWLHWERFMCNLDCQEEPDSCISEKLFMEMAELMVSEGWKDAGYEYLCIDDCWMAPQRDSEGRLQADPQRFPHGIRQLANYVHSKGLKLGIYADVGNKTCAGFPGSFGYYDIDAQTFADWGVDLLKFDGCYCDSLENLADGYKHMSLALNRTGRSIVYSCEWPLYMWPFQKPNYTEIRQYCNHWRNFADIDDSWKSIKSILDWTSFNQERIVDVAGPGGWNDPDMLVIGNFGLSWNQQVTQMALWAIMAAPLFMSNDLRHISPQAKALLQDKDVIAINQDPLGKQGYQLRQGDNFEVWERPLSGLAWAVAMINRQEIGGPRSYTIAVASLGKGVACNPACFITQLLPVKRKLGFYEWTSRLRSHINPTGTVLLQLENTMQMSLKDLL
smiles,measurement,setting,value
Cn1cnc2c(NC3CCCC3)ncnc21,"activity change, negative = inhibition",[1],-18%
same,Potency,[2],12.6 µM (active)
same,"activity change, negative = inhibition",[3],-0.777%
same,"activity, negative = inhibition",[4],11.1%
same,Potency,[5],> 46 µM
same,Potency,[6],> 46 µM
same,Potency,[7],inactive
same,Potency,[8],inactive
same,outcome,[9],inactive
same,Potency,[10],inactive
same,Potency,[11],inactive
same,Potency,[12],inactive
same,Potency,[13],inactive
same,outcome,[14],inactive
same,outcome,[15],inactive
same,outcome,[16],inactive
same,Potency,[17],inactive
same,Potency,[18],inactive
